# Data: ChEMBL document CHEMBL3988442, “University of Dundee, Small-Polar-MMV Screening Library” (2021)
# For some assays here: Measured potencies and affinities stand elsewhere.
# Experiments:
# Parameters in all cases: scale not given: direction of the effect not stated beside the values
# [1] = target: Protein translocase subunit SecA (Escherichia coli (strain K12)) (UniProt P10408); assay: Assay to Identify E. coli SecA ATPase Inhibitors; format: functional; conditions: 30 µM
# [2] = target: T1, Ubiquitin-activating enzyme e1, putative (Leishmania donovani (strain BPK282A1)) (UniProt E9BSI1); assay: Leishmania donovani Ubiquitin Activating Enzyme (LdE1); format: functional; conditions: 30 µM
# T1 sequence (whole entry): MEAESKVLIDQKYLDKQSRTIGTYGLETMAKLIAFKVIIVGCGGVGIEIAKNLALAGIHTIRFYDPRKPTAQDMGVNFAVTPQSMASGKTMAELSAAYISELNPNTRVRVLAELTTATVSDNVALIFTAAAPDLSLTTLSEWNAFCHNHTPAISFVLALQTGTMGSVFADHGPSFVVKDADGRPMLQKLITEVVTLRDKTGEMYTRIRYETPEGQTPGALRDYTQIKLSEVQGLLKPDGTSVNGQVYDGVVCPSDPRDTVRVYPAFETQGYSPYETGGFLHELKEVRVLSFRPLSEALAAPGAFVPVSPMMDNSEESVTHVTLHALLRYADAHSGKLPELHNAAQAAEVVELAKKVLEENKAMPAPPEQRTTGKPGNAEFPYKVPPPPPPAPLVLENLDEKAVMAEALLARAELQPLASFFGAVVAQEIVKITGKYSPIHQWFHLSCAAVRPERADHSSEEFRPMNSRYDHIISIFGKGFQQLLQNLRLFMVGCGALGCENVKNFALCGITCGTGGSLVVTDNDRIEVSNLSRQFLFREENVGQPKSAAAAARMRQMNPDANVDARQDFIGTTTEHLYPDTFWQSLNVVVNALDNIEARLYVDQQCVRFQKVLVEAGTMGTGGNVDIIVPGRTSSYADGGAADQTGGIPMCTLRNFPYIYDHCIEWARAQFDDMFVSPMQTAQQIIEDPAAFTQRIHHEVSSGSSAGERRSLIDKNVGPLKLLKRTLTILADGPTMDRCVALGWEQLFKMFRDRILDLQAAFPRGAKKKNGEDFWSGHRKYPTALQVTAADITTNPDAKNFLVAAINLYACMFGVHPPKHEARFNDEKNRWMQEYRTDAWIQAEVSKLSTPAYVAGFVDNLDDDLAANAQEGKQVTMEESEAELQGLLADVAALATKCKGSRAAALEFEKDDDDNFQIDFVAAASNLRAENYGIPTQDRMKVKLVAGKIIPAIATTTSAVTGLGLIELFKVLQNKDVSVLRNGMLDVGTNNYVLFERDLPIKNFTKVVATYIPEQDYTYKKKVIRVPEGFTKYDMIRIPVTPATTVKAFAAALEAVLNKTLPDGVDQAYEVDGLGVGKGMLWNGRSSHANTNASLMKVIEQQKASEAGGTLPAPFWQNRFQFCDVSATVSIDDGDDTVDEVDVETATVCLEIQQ
# [3] = target: AMP-activated protein kinase, AMPK (Homo sapiens) (UniProt P54646+O43741+P54619+Q9UGJ0+Q9Y478+Q13131+Q9UGI9); assay: AMP-dependent Kinase enzyme assay. An in vitro enzyme assay that detects ADP turnover that is directly proportional to AMPK activity. This uses naive AMPK that is activated during the assay with MK-8722; format: functional; conditions: 30 µM
# [4] = target: Sialic acid-binding Ig-like lectin 9 (Homo sapiens) (UniProt Q9Y336); assay: Hs-Siglec9 ALPHAscreen SOP 20170721; conditions: 10 µM
# Trypanosoma cruzi = assay: Trypanosoma cruzi phosphomannomutase and mannose-1-phosphate guanylyltransferase assay; format: functional; conditions: 10 µM
# [5] = target: T2, Arginase-2, mitochondrial (Homo sapiens) (UniProt P78540); assay: in vitro enzyme assay to detect the production of urea directly proportional to the activity of Arginase II; format: functional; conditions: 33.3 µM; further: in the data most compounds retested in dose-response had high values
# T2 sequence (whole entry): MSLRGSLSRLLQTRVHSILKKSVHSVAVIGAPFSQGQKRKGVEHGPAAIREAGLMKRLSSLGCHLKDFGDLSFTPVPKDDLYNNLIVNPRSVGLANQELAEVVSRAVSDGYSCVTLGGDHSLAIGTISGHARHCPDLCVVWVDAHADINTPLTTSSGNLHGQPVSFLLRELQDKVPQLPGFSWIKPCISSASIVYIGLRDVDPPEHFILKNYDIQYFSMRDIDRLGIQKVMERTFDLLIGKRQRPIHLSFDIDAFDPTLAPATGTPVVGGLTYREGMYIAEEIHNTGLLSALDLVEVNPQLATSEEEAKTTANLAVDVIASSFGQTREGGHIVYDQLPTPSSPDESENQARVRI
# [6] = target: T3, Proteasome subunit beta (Trypanosoma cruzi) (UniProt O96673); assay: Trypanosoma cruzi proteasome chymotrypsin-like activity (TcProtChymo) assay.; further: in the data most compounds retested in dose-response had high values; format: functional; conditions: 9.37 µM
# T3 sequence (whole entry): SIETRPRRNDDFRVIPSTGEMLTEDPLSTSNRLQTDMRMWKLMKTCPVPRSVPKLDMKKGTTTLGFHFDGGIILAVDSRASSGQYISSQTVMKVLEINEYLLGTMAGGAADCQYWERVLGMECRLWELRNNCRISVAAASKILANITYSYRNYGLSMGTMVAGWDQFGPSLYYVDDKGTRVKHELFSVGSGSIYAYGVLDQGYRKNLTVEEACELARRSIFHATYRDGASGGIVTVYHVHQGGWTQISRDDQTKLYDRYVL
# Homo sapiens = organism: Homo sapiens; assay: To identify inhibition of the IFN signalling (Jak-Stat) pathway via expression of an eGFP reporter gene under the control of an IFN-stimulated response element (ISRE) containing MxA promoter.; format: functional; conditions: 30 µM
# [7] = target: T4, Tyrosyl-tRNA synthetase, putative (Trypanosoma cruzi (strain CL Brener)) (UniProt Q4DSP6); assay: Trypanosoma cruzi tyrosyl tRNA synthetase (TcYRS) _High Tyrosine SOP; format: functional; conditions: 30 µM; further: in the data most compounds retested in dose-response had high values
# T4 sequence (whole entry): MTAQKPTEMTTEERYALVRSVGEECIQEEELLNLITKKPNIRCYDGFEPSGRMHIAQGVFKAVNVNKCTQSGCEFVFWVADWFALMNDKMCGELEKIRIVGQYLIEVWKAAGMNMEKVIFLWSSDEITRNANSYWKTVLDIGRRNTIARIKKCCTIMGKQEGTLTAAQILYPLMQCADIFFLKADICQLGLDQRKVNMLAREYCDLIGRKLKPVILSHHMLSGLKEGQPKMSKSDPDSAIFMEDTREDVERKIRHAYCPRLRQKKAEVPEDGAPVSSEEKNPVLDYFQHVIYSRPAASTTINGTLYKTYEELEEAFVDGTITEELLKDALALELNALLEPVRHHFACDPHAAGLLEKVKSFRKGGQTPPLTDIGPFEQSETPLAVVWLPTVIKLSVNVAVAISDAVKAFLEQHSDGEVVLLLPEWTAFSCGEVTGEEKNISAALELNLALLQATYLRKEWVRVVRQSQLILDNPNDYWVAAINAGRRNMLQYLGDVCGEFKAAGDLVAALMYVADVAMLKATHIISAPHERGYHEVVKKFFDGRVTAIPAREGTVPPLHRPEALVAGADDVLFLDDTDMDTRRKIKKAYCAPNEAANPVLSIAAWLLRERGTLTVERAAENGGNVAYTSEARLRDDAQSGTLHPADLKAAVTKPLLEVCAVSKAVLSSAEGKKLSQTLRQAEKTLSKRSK
# [8] = target: T4, Tyrosyl-tRNA synthetase, putative (Trypanosoma cruzi (strain CL Brener)); assay: Trypanosoma cruzi tyrosyl tRNA synthetase (TcYRS) SOP; format: functional; conditions: 30 µM
# [9] = target: Chromo domain-containing protein 1 (Saccharomyces cerevisiae (strain ATCC 204508 / S288c) (Baker's yeast)) (UniProt P32657); assay: ScCHD-1 Enzyme Inhibition Assay; format: functional; conditions: 30 µM; further: in the data most compounds retested in dose-response had high values
# Chromo domain-containing protein 1 (Saccharomyces cerevisiae (strain ATCC 204508 / S288c) (Baker's yeast)), sequence (P32657 whole entry, the tested form may be a part): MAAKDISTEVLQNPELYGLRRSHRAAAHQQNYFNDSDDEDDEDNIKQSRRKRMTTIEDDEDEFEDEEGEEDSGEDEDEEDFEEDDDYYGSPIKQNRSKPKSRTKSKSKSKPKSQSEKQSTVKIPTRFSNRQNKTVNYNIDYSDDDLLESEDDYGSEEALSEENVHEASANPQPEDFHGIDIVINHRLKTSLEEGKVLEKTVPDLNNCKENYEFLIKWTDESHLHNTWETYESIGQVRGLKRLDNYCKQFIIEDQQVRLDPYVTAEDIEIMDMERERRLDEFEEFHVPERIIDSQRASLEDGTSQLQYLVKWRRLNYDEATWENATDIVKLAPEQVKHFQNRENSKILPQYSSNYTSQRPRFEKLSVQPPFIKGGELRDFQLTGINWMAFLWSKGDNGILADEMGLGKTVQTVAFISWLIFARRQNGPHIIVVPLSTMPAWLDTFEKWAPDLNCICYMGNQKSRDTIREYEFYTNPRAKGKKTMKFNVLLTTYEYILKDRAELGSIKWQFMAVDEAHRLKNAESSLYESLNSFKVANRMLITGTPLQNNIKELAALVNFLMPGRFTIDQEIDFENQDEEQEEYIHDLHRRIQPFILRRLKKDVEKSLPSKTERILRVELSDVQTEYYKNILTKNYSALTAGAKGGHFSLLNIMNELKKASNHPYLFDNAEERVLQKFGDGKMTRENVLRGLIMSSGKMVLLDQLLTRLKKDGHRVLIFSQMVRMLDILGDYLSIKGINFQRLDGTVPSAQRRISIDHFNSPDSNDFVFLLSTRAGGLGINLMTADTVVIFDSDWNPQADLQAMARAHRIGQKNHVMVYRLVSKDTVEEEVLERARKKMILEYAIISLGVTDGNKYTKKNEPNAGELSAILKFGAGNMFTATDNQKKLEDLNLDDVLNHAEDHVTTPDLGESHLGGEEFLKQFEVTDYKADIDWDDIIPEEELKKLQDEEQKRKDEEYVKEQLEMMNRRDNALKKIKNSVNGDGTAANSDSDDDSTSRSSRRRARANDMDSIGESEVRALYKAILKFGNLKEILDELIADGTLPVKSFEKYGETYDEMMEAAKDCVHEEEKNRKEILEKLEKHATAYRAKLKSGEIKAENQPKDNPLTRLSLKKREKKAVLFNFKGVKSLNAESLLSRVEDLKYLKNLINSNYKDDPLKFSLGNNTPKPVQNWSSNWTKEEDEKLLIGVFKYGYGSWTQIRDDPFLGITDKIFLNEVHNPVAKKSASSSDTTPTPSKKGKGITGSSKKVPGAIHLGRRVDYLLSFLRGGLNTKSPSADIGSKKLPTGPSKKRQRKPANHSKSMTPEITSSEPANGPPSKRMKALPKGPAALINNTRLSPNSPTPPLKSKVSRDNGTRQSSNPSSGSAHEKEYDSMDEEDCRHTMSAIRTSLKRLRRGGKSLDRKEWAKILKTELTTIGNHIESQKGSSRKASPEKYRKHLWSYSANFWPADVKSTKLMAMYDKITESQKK
# Sialic acid-binding Ig-like lectin 9 (Homo sapiens), sequence (Q9Y336 whole entry): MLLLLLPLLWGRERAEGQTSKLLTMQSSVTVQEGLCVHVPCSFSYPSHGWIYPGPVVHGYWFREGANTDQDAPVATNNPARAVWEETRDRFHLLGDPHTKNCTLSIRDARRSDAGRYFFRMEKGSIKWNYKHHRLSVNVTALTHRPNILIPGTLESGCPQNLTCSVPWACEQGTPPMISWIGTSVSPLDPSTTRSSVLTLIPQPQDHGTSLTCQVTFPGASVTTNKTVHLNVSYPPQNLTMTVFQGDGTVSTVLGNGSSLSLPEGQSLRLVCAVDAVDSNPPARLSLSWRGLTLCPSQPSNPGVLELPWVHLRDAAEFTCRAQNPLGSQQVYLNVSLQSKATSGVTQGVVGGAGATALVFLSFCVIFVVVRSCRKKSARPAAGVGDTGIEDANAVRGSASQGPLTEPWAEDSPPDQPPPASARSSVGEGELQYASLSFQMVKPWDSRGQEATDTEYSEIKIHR
# Protein translocase subunit SecA (Escherichia coli (strain K12)), sequence (P10408 whole entry): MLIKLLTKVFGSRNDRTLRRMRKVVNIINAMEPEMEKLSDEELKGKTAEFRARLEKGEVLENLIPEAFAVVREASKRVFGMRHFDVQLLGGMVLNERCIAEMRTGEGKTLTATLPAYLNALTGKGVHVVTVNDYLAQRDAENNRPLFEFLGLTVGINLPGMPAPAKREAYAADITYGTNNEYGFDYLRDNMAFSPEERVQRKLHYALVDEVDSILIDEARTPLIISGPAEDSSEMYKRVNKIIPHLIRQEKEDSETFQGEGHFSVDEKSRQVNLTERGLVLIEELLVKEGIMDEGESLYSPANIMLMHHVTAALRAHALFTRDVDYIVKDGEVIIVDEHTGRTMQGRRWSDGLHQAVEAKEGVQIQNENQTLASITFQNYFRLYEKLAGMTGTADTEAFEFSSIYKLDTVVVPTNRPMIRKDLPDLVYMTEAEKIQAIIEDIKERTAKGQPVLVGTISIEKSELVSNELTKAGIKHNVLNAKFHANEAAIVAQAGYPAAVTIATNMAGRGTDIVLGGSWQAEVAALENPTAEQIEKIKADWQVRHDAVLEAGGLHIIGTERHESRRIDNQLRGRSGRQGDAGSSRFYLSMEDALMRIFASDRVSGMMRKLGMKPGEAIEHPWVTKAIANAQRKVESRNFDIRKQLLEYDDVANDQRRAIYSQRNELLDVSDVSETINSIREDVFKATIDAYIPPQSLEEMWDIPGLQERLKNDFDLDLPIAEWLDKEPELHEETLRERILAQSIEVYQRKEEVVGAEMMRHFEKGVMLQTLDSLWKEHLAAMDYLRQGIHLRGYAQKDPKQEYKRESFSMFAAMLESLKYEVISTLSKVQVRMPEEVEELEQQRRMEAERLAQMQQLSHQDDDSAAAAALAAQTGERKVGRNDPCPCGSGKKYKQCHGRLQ
Compound,Percent Effect [1] [%],Percent Effect [2] [%],Percent Effect [3] [%],Percent Effect [4] [%],Percent Effect (Trypanosoma cruzi) [%],Percent Effect [5] [%],Percent Effect [6] [%],Percent Effect (Homo sapiens) [%],Percent Effect [7] [%],Percent Effect [8] [%],Percent Effect [9] [%]
Cc1nc(C)n(CC2CCCN(c3ncnc4c3CCC4)C2)n1 (configuration not stated),-4.39,0,0.226,-3.72,-4.25,-2.81,-2.88,64.3,-2.46,-8.64,4.82
O=C(c1cccnc1)N1C[C@@H]2CC[C@H](C1)N(Cc1cc(F)ccc1F)C2,0.34,11,29.4,-0.061,3.33,0,10.3,21.9,7.53,15,-7.41
CC1CCCN(Cc2coc(-c3cccc(F)c3)n2)C1 (configuration not stated),-5.97,2.6,8.2,7.31,1.31,2.49,-0.507,3.77,5.83,2.44,0.197
Cc1cnn(C2CN(Cc3ccc4c(c3)OCCO4)C2)c1,-0.648,-2.67,-8.78,1.34,-2.04,-1.56,19.9,8.06,8.2,16.1,-8.99
CC(C)(C)c1nnc(CN2CCOC(Cn3cccn3)C2)o1 (configuration not stated),-3.67,15.2,-3.73,9.59,5.38,1.9,5.16,14.4,5.42,16.5,-5.63
O=C(CCNc1ncccn1)N1CCCC(n2ccnc2)C1 (configuration not stated),-7.87,6.33,7.8,-0.356,-2.77,0.645,9.78,12,8.33,15.2,-20.9
Cn1ccnc1CNC(=O)N1CCCC(Cc2nccn2C)C1 (configuration not stated),-8.83,-2.7,9.59,-1.15,-3.71,-0.833,2.28,-4.83,10.9,1.22,1.72
Cc1cccc(-c2ccc(C(=O)NCCN(C)C3CC3)c(=O)[nH]2)c1,-4.4,0,-7.73,-0.0788,-4.43,4.41,-0.721,19,0.493,6.17,-1.94
CC(=O)Nc1nc(CN2CCCC2Cn2cc(C)cn2)cs1 (configuration not stated),0.188,13,1.99,-21.8,1.08,-6.53,21.9,4.62,9.52,25.9,-28.6
CCOC(C)c1nc(CN2CCC(CNC(C)=O)CC2)cs1 (configuration not stated),-1.27,0,-5.03,0.273,1.93,-2.86,8.97,-19.2,-0.529,-2.44,-2.65
Cc1nnc(NCc2ccccc2Cl)c(C#N)c1C,-1.72,-29.7,-32.4,-2.89,2.51,1.29,5.39,26.5,13.9,11,5.89
Cc1cccc(CN2C(=O)CO[C@@H]3CN(CCO)C[C@H]32)c1,1.05,10.8,-5.9,-3.44,4.88,26.2,12.1,10.1,6.93,8.54,1.31
O=C(Nc1ccc(N2CCCC2)nc1)N1CCc2ccccc2C1,-3.4,0,-13.6,2.55,-6.45,3.75,20.7,7.01,15.8,18.3,0.41
O=S(=O)(NC1=NCN(CCc2cccs2)CN1)c1ccccc1,-3.47,9.33,1.7,2.24,6.29,-11.1,18.3,19.6,5.29,12.8,-7.27
O=C(c1ccc(Br)o1)N1CCCCC1Cn1cccn1 (configuration not stated),-1.08,2.7,-1.88,12.6,0.279,0.924,15.3,18.2,0.99,3.66,0.762
CNC(=O)C1CCN(C(=O)c2cccn2Cc2cccs2)CC1,-4.47,-2.6,1.37,-5.3,-5.99,2.85,6.25,40.1,6.8,9.76,-7.72
CN(CC(=O)N1CCC(C(O)c2ccccc2)CC1)c1cnccn1 (configuration not stated),-0.515,10.8,-0.406,9.65,-0.279,-2.77,8.62,13.4,5.94,23.2,-7.9
O=C1CC(c2ccccc2)c2c(n3ccsc3nc2=O)N1 (configuration not stated),-4.74,17.3,-7.29,1.39,2.16,-6.87,13.3,5.81,5.29,15.4,-7.95
Cc1nn(CCn2ccnc2-c2cc3n(n2)CCCNC3)c(C)c1Cl,-4.62,21.3,-6.15,20.4,5.75,6.25,16.9,21.8,7.1,23.5,-7.41
CC(=O)N1CCN(C(=O)CCOc2ccc(C(C)C)cc2)CC1,-2.33,7.89,5.03,10.9,-2.26,2.3,14.4,0.908,5.39,4.88,-1.04
CCn1c(C(=O)N2CCN(C(=O)COC)CC2)cc2ccccc21,-10.4,13,-4.96,23.8,11.4,2.49,-0.169,10.3,7.77,21.9,-12.3
Cc1cnn(CCNCc2csc(-c3ccc(F)cc3)n2)c1,-3.56,-15.8,4.58,5.27,3.19,0.383,1,1.14,1.47,0,5.05
